Results from PubChem BioAssay (EPA / NIEHS).
Results filed as inconclusive are left out. Activity calls are given as the source filed them. How the source made its calls, unless noted: active means hit-call score of the fitted dose curve at least 0.9, where 1 is the maximum; inactive means score below 0.9.

Assay: CCTE_Simmons_MITO_max_resp_rate: CCTE's HepG2 Seahorse XF Respirometric Screening Assay at Maximal Respiratory State [uncoupled], Simmons Lab (AID 2284002)
Conditions: actives raise or lower the signal
Method in brief: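 HepG2 oxygen consumption measured on Seahorse XF after FCCP uncoupling, following test compound injection; 7 concentrations from 125 nM to 100 uM final. Readings every 6 min over 72 min, three biological replicates; bidirectional fit versus DMSO.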

SMILES	AC50	outcome
CC(C)(C)c1cc(O)c(C(C)(C)C)cc1O	36.7 µM (active)	–
Cc1cccc(Nc2cc(Cl)nc(SCC(=O)O)n2)c1C	–	inactive
COc1ccc(S(=O)(=O)N2C(=O)[C@@](c3ccccc3OC)(N3C[C@H](O)C[C@H]3C(=O)N(C)C)c3cc(Cl)ccc32)c(OC)c1	–	inactive
COc1ccc2c(c1)c(CC(=O)O)c(C)n2C(=O)c1ccc(Cl)cc1	–	inactive
CN[C@H]1CC[C@@H](c2ccc(Cl)c(Cl)c2)c2ccc(S(N)(=O)=O)cc21	–	inactive

Assay: CCTE_Simmons_MITO_inhib_resp_rate: CCTE's HepG2 Seahorse XF Respirometric Screening Assay at Inhibited Respiratory State [full ETC block], Simmons Lab (AID 2284006)
Conditions: actives raise or lower the signal
Method in brief: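 Test chemicals at seven final concentrations (125 nM–100 uM) in three biological replicates, with DMSO as vehicle. HepG2 oxygen consumption was then tracked on a Seahorse XF96 for 72 min through FCCP and rotenone/antimycin A phases, with the inhibited-phase rate as the endpoint.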

SMILES	outcome
CC(C)(C)c1cc(O)c(C(C)(C)C)cc1O	inactive
Cc1cccc(Nc2cc(Cl)nc(SCC(=O)O)n2)c1C	inactive
COc1ccc(S(=O)(=O)N2C(=O)[C@@](c3ccccc3OC)(N3C[C@H](O)C[C@H]3C(=O)N(C)C)c3cc(Cl)ccc32)c(OC)c1	inactive
COc1ccc2c(c1)c(CC(=O)O)c(C)n2C(=O)c1ccc(Cl)cc1	inactive
CN[C@H]1CC[C@@H](c2ccc(Cl)c(Cl)c2)c2ccc(S(N)(=O)=O)cc21	inactive

Assay: CCTE_Simmons_MITO_viability: CellTiter-Glo Viability Assessment for CCTE's HepG2 Seahorse XF Respirometric Screening Assay [post-hoc], Simmons Lab (AID 2284007; active means hit-call score of the fitted dose curve at least 0.9, where 1 is the maximum)
Conditions: not given
Method in brief: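 Post-hoc viability check on the HepG2 respirometry plates: luciferase-based ATP signal measured once, after 90 min compound exposure spanning 125 nM–100 uM final. Activity was referenced to DMSO as baseline.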

SMILES	outcome
CC(C)(C)c1cc(O)c(C(C)(C)C)cc1O	inactive
Cc1cccc(Nc2cc(Cl)nc(SCC(=O)O)n2)c1C	inactive
COc1ccc2c(c1)c(CC(=O)O)c(C)n2C(=O)c1ccc(Cl)cc1	inactive
CN[C@H]1CC[C@@H](c2ccc(Cl)c(Cl)c2)c2ccc(S(N)(=O)=O)cc21	inactive

Assay: CCTE_Shafer_MEA_acute_spike_number: CCTE's Neural Acute Assay for Total Number of Spikes, Shafer Lab (AID 2284008);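 on AC50: curve fitted for decrease in spike count so AC50 reflects inhibitors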
Conditions: not given
Method in brief: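 Rat primary cortical neurons on 48-well MEA plates, DIV 13 or 15, at 37 C. 40 min baseline then 40 min with compound (0.03-40 uM); spikes detected at 8x rms noise, expressed as percent change from baseline.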

SMILES	outcome	AC50
Cc1ccc(C)c(O)c1C	inactive	–
CC(C)(C)c1cc(O)c(C(C)(C)C)cc1O	–	25.9 µM (active)
COc1ccc(S(=O)(=O)N2C(=O)[C@@](c3ccccc3OC)(N3C[C@H](O)C[C@H]3C(=O)N(C)C)c3cc(Cl)ccc32)c(OC)c1	–	31.8 µM (active)
CC(=O)Oc1ccccc1C(=O)O	inactive	–
COc1ccc2c(c1)c(CC(=O)O)c(C)n2C(=O)c1ccc(Cl)cc1	inactive	–
CN[C@H]1CC[C@@H](c2ccc(Cl)c(Cl)c2)c2ccc(S(N)(=O)=O)cc21	inactive	–

Assay: CCTE_Shafer_MEA_acute_firing_rate_mean: CCTE's Neural Acute Assay for Mean Firing Rate, Shafer Lab (AID 2284009);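 further: analyzed for loss of signal so actives lower firing rate relative to DMSO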
Conditions: not given
Method in brief: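 Primary rat cortical neurons on 16-electrode MEA wells were exposed on DIV 13 or 15 to compound (0.03-40 uM). Spike counts per recording time, averaged over electrodes, were compared between 40-min baseline and 40-min post-exposure recordings as percent change.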

SMILES	outcome	AC50
Cc1ccc(C)c(O)c1C	inactive	–
CC(C)(C)c1cc(O)c(C(C)(C)C)cc1O	–	25.9 µM (active)
COc1ccc(S(=O)(=O)N2C(=O)[C@@](c3ccccc3OC)(N3C[C@H](O)C[C@H]3C(=O)N(C)C)c3cc(Cl)ccc32)c(OC)c1	–	31.8 µM (active)
CC(=O)Oc1ccccc1C(=O)O	inactive	–
COc1ccc2c(c1)c(CC(=O)O)c(C)n2C(=O)c1ccc(Cl)cc1	inactive	–
CN[C@H]1CC[C@@H](c2ccc(Cl)c(Cl)c2)c2ccc(S(N)(=O)=O)cc21	inactive	–
